These results are taken from PubChem BioAssay (NCATS).

Experiment [1] concerns the target Ubiquitin carboxyl-terminal hydrolase 1 (Homo sapiens) (UniProt O94782). Briefly: Inhibitors of USP1/UAF1: Pilot qHTS (AID 504865).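 For activity change, negative = inhibition: rhodamine fluorescence freed from ubiquitin-rhodamine substrate followed over time; top concentration of the series differs between compounds; % is set by controls: 0 for no effect and ±100 for the full control effect.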 Note: nearly all actives have a fitted effect of over 35% in size. Note: potency is the fitted concentration of half-maximal effect. The method in brief:
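1nM USP1/UAF1 + cpd, 15 min RT; start w/ Ub-Rho 150nM final; kinetic FL 480/540 nm, 6 reads q60 s. Buffer 50mM HEPES pH 7.8, 0.5mM EDTA, 1mM TCEP, 0.01% Tween-20, 0.1 mg/ml BSA.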

Experiment [2] can be described thus: qHTS profiling for inhibitors of Plasmodium falciparum proliferation (AID 504749).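 For activity, negative = inhibition: 0% = DMSO vehicle and full inhibition = artemisinin control.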 For all read-outs here: nearly all actives have a fitted effect of over 60% in size. Note: potency is the fitted concentration of half-maximal effect. The conditions noted are these: P. falciparum in erythrocytes, SYBR Green DNA, 72 h; for activity, negative = inhibition: at 28.7 µM (top of the series). The method in brief:
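Three-day growth assay of blood-stage parasites in erythrocytes (0.3% parasitemia, 2.5% hematocrit) at 37 C, 5% CO2, quantified by SYBR Green DNA staining after overnight detergent lysis.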

Experiment [3] can be described thus: qHTS for differential inhibitors of proliferation of Plasmodium falciparum line 7G8 (AID 1815).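 For activity change, negative = inhibition: plate controls were vehicle wells for no effect and reference inhibitor wells for full effect.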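 Note: parasite growth measured after three days of incubation.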 Note: potency is the fitted concentration of half-maximal effect.
Experiment [4] in a line: qHTS for differential inhibitors of proliferation of Plasmodium falciparum line GB4 (AID 1816).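 Note: parasite growth measured after 72 h incubation; 0% = vehicle DMSO and -100% = reference inhibitor.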 The settings on record: Potency: Plasmodium falciparum GB4 proliferation inhibition. (In general: qHTS replaces the single test concentration by a dilution series.)
Experiment [5] is described as follows: qHTS for differential inhibitors of proliferation of Plasmodium falciparum line 3D7 (AID 1876).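 Note: parasite growth measured after three days of culture; 0% = vehicle wells and -100% = reference inhibitor wells.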
A short description of experiment [6]: qHTS for differential inhibitors of proliferation of Plasmodium falciparum line D10 (AID 1877).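 Note: parasites grown with compound for 72 h before DNA staining; plate controls were vehicle wells for no effect and reference inhibitor wells for full effect.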
Experiment [7] is described as follows: qHTS for differential inhibitors of proliferation of Plasmodium falciparum line Dd2 (AID 1882).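 Note: compound exposure of 72 h on infected erythrocytes; plate controls were DMSO vehicle for no effect and 0.29 µM artemisinin for full effect; nearly all actives have a fitted effect of over 65% in size.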 The conditions noted are these: Potency: Plasmodium falciparum Dd2 proliferation inhibition. In short, it runs like this:
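SYBR Green I DNA fluorescence read-out, ex 485/em 535 nm. Signals were normalized to 0.29 uM artemisinin and DMSO wells, then corrected using vehicle-only plates flanking each stack. Parasite growth ran 72 h in erythrocytes before lysis.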

The nature of experiment [8]: qHTS for differential inhibitors of proliferation of Plasmodium falciparum line W2 (AID 1883).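 For activity change, negative = inhibition: 0% = vehicle wells and -100% = control inhibitor wells.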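 Note: parasites grown with compound for 72 h before lysis and staining.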 Note: potency is the fitted concentration of half-maximal effect. The conditions noted are these: Potency: Plasmodium falciparum W2 proliferation inhibition.
Experiment [9] in a line: qHTS for differential inhibitors of proliferation of Plasmodium falciparum line HB3 (AID 1886).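 Note: parasites grown with compound for 72 h before SYBR Green readout; plate controls were vehicle for no effect and reference inhibitor for full effect.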 The conditions noted are these: Potency: Plasmodium falciparum HB3 proliferation inhibition.
Experiment [10] can be described thus: qHTS Assay for Modulators of Human Peripheral Myelin Protein 22 (PMP22) Expression/Activity (AID 1967; active = well fitted curve in the direction sought with a large enough effect in the signal ratio; the % refers to the signal ratio;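 note: 0% = untreated cells and 100% end not stated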). In short, it runs like this: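 Mouse MSC80 Schwann line, Pmp22 promoter–CBG68 reporter, EF-alpha–CBR internal control. 24h compound exposure, 37 °C/5% CO2, DMEM + 10% FBS. Readout: corrected green/red luminescence ratio, normalized to untreated cells; concentration-response curves fitted and classified.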

For experiment [11], the target named is Ferritin light chain (Equus caballus) (UniProt P02791). Briefly: qHTS Validation Assay for Identification of Novel General Anesthetics (AID 2323). Note: % is set by controls: 0 for no effect and ±100 for the full control effect. In short, it runs like this: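 10 uM horse-spleen apoferritin + 1-AMA (50% saturated, PBS); cpd pin-transferred, 10 min RT. Ex 380/Em 535 nm endpoint. Activity normalized between free 1-AMA and 1-AMA/apoferritin; 4-parameter Hill fit of concentration-response.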
Chain of Ferritin light chain (Equus caballus) (P02791 2-175 limits assumed): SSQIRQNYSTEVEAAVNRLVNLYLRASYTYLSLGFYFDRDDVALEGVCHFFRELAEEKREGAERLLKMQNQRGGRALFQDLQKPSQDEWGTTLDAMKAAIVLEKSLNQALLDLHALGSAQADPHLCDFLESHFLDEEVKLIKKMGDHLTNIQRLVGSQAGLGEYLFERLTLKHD

Experiment [12] in a line: AP1 Signaling Pathway (AID 357; active = well fitted curve in either direction with a large enough effect, not every such curve was filed as active;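 note: ME-180 reporter cells stimulated with EGF at its EC50 level; % is set by controls: 0 for no effect and ±100 for the full control effect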). The conditions noted are these: ME-180 AP-1-bla reporter, EGF-induced, beta-lactamase ratio, 5 h. The method in brief: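 Titration-series screen for positive or negative modulators of EC50 EGF-induced signaling in ME-180 cells carrying an AP-1-driven beta-lactamase reporter. After 5 hours at 37 degrees Celsius, CCF4 460nm/530nm emission ratio gave %Activity; AC50 values derived.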

The nature of experiment [13]: Stat Signaling Pathway (AID 446; active = well fitted curve in either direction with a large enough effect, not every such curve was filed as active;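 note: ME-180 cervical cancer cells given 40 pM IL-6 alongside compound; SIE-controlled beta-lactamase reporter measured as 460/530 nm FRET emission ratio; % is set by controls: 0 for no effect and ±100 for the full control effect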). The settings on record: ME-180 SIE beta-lactamase reporter, IL-6 stimulated, 5 h. The method in brief: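 ME-180 SIE-bla cells; overnight plating; cpd + IL-6 40 pM, 5 h, 37 C; LiveBLAzer 2.5 h RT; 460/530 nm emission ratio. Normalized to 300 pM IL-6 and 125 nM JAK inhibitor controls.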
For experiment [14], the target named is Guanine nucleotide-binding protein G(i) subunit alpha-1 (Homo sapiens) (UniProt P63096). The experiment can be described thus: qHTS Assay for Inhibitors of RGS12 GoLoco Motif Activity (Green Fluorophore) (AID 879).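 Note: 0% = labeled peptide with Gαi1 and full inhibition = labeled peptide alone without protein; negative values mean loss of peptide binding seen as reduced polarization.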 The method in brief:
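Fluorescence polarization assay: 50 nM Gαi1 with 10 nM FITC-labeled RGS12 GoLoco peptide in 10 mM Tris pH 7.5, 150 mM NaCl, 0.1 mM GDP, 0.05% NP40, 10 min at room temperature with compound.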

In experiment [15] the target is Pyruvate kinase (Leishmania mexicana) (UniProt Q27686). The experiment can be described thus: qHTS Validation Assay for Inhibitors of Leishmania Mexicana Pyruvate Kinase (AID 945).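 Note: 0% = DMSO only neutral control wells.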 In short, it runs like this: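 Pyruvate kinase activity of E451W LmPYK (0.2 nM) was followed as ATP output after 1 h at room temperature with 0.5 mM PEP and 0.1 mM ADP, detected by PKLight luminescence.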
Chain of Pyruvate kinase (Leishmania mexicana) (Q27686 2-499 E452W): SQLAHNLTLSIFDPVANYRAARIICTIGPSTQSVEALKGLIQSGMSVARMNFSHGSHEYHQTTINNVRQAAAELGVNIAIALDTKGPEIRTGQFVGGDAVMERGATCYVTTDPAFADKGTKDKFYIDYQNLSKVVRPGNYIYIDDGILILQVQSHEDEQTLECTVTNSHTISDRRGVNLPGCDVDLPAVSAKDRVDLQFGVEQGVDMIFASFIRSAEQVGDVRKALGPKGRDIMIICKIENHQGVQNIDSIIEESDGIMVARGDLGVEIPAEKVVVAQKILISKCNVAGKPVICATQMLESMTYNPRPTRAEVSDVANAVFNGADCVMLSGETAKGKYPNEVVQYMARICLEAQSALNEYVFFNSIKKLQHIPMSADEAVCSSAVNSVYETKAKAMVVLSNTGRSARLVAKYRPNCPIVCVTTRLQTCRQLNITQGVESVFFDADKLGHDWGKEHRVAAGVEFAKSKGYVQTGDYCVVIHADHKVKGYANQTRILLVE

For experiment [16], the target named is Pyruvate kinase PKM (Homo sapiens) (UniProt P14618). Briefly: qHTS Assay for Activators of Human Muscle Pyruvate Kinase (AID 954; active = well fitted curve in the direction sought with a large enough effect, not every such curve was filed as active;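 note: 0% = uninhibited enzyme and -100% = no enzyme or full thiadiazolimine inhibition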). In short, it runs like this: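 Luminescence from a luciferase ATP-detection/stop reagent reported PKM2 activity. Reactions contained 0.1 nM purified human enzyme, 0.5 mM PEP, 0.1 mM ADP and 7 mM MgCl2 at pH 7.2, run 1 h at RT.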
Chain of Pyruvate kinase PKM (Homo sapiens) (P14618 whole entry, looked up): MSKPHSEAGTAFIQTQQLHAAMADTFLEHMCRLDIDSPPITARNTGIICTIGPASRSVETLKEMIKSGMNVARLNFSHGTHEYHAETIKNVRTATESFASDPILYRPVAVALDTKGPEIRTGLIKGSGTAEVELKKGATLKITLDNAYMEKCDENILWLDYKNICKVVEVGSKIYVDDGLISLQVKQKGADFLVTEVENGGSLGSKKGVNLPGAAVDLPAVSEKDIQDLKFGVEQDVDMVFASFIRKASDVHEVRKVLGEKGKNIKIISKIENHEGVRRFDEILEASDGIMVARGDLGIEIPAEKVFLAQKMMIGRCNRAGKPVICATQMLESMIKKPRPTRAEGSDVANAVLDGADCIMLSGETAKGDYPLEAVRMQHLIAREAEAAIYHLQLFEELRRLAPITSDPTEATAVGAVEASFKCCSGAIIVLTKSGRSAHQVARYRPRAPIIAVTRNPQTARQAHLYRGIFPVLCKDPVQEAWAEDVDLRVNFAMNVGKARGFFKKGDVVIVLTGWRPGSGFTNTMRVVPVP

Experiment [17] concerns the target Alpha-galactosidase A (Homo sapiens) (UniProt P06280). Briefly: Counterscreen for Glucocerebrosidase Inhibitors: qHTS Assay for Human alpha-Galactosidase at pH 4.5 (AID 992). Note: 0% is about no effect. The method in brief:
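Enzyme at 2 nM final was combined with compound (0.7 nM to 77 uM) and 80 uM 4-methylumbelliferyl alpha-D-galactopyranoside in 50 mM citric acid, 0.005% Tween-20, pH 4.5. After 20 min at room temperature, fluorescence was read (Ex 365/Em 440 nm); AC50 came from Hill fits.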
For orientation: The purpose of a counterscreen is to sort out artefacts and off-target activity.

Experiment [18] concerns the target alpha-glucosidase (Oryza sativa, rice) (UniProt Q653V4). The experiment can be described thus: Counterscreen for Glucocerebrosidase Inhibitors: qHTS Assay for Rice alpha-Glucosidase at pH 5.0 (AID 997).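 Note: 0% = full activity with enzyme and -100% = basal without enzyme.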 In short, it runs like this:
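Rice alpha-glucosidase (4 nM final) with 400 uM 4-methylumbelliferyl-alpha-D-glucopyranoside in citrate buffer pH 5.0, 20 min at room temperature, stopped at pH 10; fluorescence 365/440 nm, compounds 0.7 nM–77 uM, AC50 from Hill fits.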

The target in experiment [19] is Transient receptor potential cation channel subfamily V member 1 (Homo sapiens) (UniProt Q8NER1). The experiment can be described thus: HTS Assay for Compounds that Act as Enhancers of the Vanilloid Receptor 1 (AID 488979). Note: 0% is about no effect. The method in brief:
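Calcium influx kinetics via Fluo-8 (480/520 nm) in TRPV1-expressing cells, 2000/well cultured overnight at 35.5C. Compound-alone read 3 min (agonist phase), followed by EC20 capsaicin challenge for 2 min (enhancer phase).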

Experiment [20] has as its target Thyrotropin receptor (Homo sapiens) (UniProt P16473). Briefly: qHTS Assay for Antagonists of the Thyroid Stimulating Hormone Receptor (AID 488980). Note: 0% is about no effect. The method in brief: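 TSHR-HEK293 cells; 70 uM RO 20-1724 PDE inhibitor; compound + EC80 TSH (4 nM final); anti-cAMP cryptate antibody/cAMP-d2 in lysis buffer, 30 min RT; HTRF 665/620 nm read.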
Setting [21] is: at 7.69 µM (top of the series) unless noted.

Values without a mark were called inactive. Results filed as inconclusive are left out. Calls of active or inactive are those of the source. Unless noted, calls come from the whole dose curve; as a rule, active = well fitted curve in the direction sought with a large enough effect; inconclusive = small, poorly fitted or top-dose-only effect, or another doubt; inactive = no such curve, though single readings can be large; an effect the other way counts as inactive or inconclusive.

Chain of Transient receptor potential cation channel subfamily V member 1 (Homo sapiens) (Q8NER1 whole entry, looked up): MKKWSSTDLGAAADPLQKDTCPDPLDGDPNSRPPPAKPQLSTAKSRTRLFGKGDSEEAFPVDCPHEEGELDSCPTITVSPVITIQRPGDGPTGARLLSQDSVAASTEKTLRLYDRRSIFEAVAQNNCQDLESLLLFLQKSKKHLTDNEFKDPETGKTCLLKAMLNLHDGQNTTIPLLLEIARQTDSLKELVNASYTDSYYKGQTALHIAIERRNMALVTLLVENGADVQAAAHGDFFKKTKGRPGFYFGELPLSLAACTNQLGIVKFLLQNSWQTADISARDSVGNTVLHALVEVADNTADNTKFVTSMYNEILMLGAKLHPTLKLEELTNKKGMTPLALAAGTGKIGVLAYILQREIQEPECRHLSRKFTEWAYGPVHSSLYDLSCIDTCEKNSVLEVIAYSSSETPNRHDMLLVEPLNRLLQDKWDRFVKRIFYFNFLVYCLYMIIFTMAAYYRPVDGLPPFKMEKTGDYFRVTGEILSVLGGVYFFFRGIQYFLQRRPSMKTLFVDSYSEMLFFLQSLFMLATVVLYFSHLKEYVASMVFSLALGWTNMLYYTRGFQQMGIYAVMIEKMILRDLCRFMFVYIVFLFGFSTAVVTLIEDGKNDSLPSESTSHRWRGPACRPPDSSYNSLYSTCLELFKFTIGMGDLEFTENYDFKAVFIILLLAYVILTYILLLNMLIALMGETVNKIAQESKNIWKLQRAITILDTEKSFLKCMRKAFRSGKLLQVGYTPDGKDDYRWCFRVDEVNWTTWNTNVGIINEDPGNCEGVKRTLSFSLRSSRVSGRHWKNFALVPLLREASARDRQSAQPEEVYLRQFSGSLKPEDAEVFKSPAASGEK
Chain of Alpha-galactosidase A (Homo sapiens) (P06280 whole entry, looked up): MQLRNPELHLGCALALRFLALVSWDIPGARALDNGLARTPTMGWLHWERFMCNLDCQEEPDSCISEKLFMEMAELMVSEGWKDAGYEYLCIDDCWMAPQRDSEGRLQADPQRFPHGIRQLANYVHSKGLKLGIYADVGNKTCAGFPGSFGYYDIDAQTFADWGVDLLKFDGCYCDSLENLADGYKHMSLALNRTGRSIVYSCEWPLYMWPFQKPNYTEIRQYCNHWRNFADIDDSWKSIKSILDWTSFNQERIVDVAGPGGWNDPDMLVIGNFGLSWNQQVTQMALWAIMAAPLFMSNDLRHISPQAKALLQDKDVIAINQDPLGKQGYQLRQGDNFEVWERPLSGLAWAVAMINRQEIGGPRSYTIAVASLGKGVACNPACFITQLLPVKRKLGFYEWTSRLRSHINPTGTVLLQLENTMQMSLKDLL
Chain of Thyrotropin receptor (Homo sapiens) (P16473 whole entry, looked up): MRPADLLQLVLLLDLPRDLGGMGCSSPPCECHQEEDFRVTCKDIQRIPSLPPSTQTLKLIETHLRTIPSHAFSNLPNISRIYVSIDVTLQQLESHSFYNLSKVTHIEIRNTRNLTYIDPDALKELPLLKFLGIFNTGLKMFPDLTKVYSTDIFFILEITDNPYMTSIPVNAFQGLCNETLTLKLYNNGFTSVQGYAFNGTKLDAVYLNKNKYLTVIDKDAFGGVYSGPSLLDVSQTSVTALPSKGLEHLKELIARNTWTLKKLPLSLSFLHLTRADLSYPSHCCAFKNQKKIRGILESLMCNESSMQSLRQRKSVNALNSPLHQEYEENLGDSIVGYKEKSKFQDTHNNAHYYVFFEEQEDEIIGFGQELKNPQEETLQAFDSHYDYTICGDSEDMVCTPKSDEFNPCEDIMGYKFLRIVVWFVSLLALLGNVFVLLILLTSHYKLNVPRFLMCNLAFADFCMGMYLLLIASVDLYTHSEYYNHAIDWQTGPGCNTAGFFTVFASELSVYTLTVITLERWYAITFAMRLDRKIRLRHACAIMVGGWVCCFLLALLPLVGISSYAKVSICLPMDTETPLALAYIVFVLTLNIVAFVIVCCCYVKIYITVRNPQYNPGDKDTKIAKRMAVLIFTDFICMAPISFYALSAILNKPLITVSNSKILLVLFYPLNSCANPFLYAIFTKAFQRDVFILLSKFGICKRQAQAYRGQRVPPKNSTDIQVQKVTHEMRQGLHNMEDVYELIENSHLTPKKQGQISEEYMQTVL
Chain of Guanine nucleotide-binding protein G(i) subunit alpha-1 (Homo sapiens) (P63096 whole entry, looked up): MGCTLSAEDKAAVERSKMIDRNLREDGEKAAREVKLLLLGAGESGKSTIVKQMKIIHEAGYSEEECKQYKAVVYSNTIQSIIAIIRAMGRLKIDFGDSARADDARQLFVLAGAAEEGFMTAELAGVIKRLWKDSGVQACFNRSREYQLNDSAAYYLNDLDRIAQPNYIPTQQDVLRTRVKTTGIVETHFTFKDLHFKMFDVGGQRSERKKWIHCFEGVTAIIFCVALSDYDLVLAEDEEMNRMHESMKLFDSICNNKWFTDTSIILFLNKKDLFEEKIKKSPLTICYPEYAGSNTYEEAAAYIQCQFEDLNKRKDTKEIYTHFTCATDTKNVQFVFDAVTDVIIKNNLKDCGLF
Chain of Ubiquitin carboxyl-terminal hydrolase 1 (Homo sapiens) (O94782 whole entry, looked up): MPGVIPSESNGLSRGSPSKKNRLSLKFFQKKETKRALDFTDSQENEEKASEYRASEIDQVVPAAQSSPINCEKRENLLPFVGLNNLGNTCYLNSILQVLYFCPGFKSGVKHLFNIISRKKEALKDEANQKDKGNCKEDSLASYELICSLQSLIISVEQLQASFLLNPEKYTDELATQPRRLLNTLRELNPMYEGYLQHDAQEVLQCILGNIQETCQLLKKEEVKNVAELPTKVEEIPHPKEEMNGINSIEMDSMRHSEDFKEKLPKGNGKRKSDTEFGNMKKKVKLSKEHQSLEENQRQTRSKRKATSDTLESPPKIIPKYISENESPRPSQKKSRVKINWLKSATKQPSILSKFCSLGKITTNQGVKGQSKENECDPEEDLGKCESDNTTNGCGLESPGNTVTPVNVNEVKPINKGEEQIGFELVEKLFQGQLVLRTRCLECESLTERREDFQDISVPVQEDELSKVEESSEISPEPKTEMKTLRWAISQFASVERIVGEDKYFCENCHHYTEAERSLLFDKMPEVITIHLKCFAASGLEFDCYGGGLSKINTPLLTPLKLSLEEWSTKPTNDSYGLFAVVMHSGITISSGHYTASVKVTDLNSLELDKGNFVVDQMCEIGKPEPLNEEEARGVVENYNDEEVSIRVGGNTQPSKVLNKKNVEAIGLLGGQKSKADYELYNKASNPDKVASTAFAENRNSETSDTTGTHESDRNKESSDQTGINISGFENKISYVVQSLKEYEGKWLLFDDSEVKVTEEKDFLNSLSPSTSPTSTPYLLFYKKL

With `CO[C@H]1/C=C/O[C@@]2(C)Oc3c(C)c(O)c4c(O)c(c(/C=N\N5CCN(C6CCCC6)CC5)c(O)c4c3C2=O)NC(=O)/C(C)=C\C=C\[C@H](C)[C@H](O)[C@@H](C)[C@@H](O)[C@@H](C)[C@H](OC(C)=O)[C@@H]1C`, the Potency in experiment [1] was 56.2 µM (active); in experiment [2] (parasite line A) it was 1.58 µM (active); in experiment [2] (parasite line B), 0.631 µM (active).

Take `O=C(CCc1ccc(O)cc1)c1c(O)cc(O)cc1O[C@@H]1O[C@H](CO)[C@@H](O)[C@H](O)[C@H]1O`: the Potency entry in experiment [1] was “inactive”.

Regarding `C=C1/C(=C\C=C2/CCC[C@]3(C)[C@@H]([C@H](C)CCCC(C)(C)O)CC[C@@H]23)C[C@@H](O)C[C@@H]1O`, the activity, negative = inhibition in experiment [2] (parasite line A) is -3.09%; in experiment [2] (parasite line B), -9.52%.

As to `CN=C(N)NCCCC(N)C(=O)O` (configuration not stated), the Potency entry in experiment [3], in experiment [4], in [5], in experiment [6], in experiment [7] and in experiment [8] was “inactive” in each case. Also, the Potency entry in experiment [9] and in experiment [1] was “inactive” throughout. The call in experiment [10] and in experiment [11] was inactive. The activity, negative = inhibition in [2] (parasite line A) was 12.3%; in [2] (parasite line B) it was 12.2%.

Turning to `NCCC(=O)NCCc1cnc[nH]1`, the activity change, negative = inhibition is -8.55% in experiment [12] (at 17.2 µM (top of the series)) and 7.43% in experiment [12] (at 38 µM (top of the series)). In addition, the activity, negative = inhibition in experiment [13] (at 17.2 µM (top of the series)) is 9.79%; in experiment [13] (at 38 µM (top of the series)), -27.3%. Further, the result in experiment [14], in [16], in experiment [17], in experiment [18], in experiment [10] and in experiment [11] was inactive. In addition, the outcome in [19] was inactive. Further, the Potency entry in [15], in experiment [3], in experiment [4], in experiment [5], in [6] and in experiment [7] was “inactive” in each case. The Potency entry in experiment [8], in experiment [9] and in [1] was “inactive” each time.

Turning to `N=C1Sc2ccccc2C2=NCCCN12`, the activity change, negative = inhibition in experiment [12] (setting [21]) is 18% [at 38 µM]. Moreover, the molecule was classed as inactive in experiment [14], in experiment [16], in [17], in experiment [18] and in experiment [11]. Besides, the Potency result in [15], in experiment [5], in experiment [6] and in [7] was “inactive” each time.

For the molecule `Cc1cn([C@H]2C[C@@H](N=[N+]=[N-])[C@@H](CO)O2)c(=O)[nH]c1=O`, the Potency result in experiment [3], in experiment [4], in experiment [5], in experiment [6], in [7] and in [8] was “inactive” in each case. For the same molecule, in experiment [9], the Potency entry was “inactive”. In addition, the molecule was classed as inactive in experiment [11].

For `COc1c2c(nc3ccccc13)OC(C(C)(O)CO)C2` (configuration not stated), the Potency entry in [3], in [4], in experiment [5], in experiment [6], in experiment [7] and in experiment [8] was “inactive” each time. Also, the Potency result in [9] was “inactive”. The result in experiment [10] and in [11] was inactive.

On to `CN1C(=O)CCC1c1cccnc1` (configuration not stated), for which the Potency result in experiment [3], in [4], in experiment [6], in experiment [7], in experiment [9] and in experiment [1] was “inactive” in each case. For the same molecule, the molecule was classed as inactive in experiment [10], in [11] and in experiment [20]. Besides, the activity, negative = inhibition in experiment [2] (parasite line A) was 0.771%; in experiment [2] (parasite line B), 4.61%.

Turning to `O=C(O)CC[C@H](NC(=O)c1ccccc1C(=O)O)C(=O)O`, the Potency result in [3], in [4], in experiment [5], in [6], in experiment [7] and in experiment [8] was “inactive” in each case. Moreover, the Potency entry in [9] was “inactive”. In addition, the outcome in experiment [10], in experiment [11], in experiment [19] and in [20] was inactive.

In the case of `CNC(=O)[C@H]1O[C@@H](n2cnc3c(NCc4cccc(I)c4)ncnc32)[C@H](O)[C@H]1O`, the results for the Potency in experiment [3] and in experiment [8] were 7.94 µM (active) and 8.91 µM (active), respectively. Moreover, in experiment [7], the Potency result is “inactive”. Further, the outcome in [11] and in experiment [20] was inactive.

`Cc1ccccc1N1CCN(S(=O)(=O)C[C@]23CCC(CC2NC(=O)[C@@H](N)CCS(C)(=O)=O)C3(C)C)CC1` (some centres not stated): the Potency entry in experiment [5] and in experiment [9] was “inactive” throughout. Moreover, the Potency in experiment [8] was 12.6 µM (active). Besides, the outcome in experiment [11] and in [19] was inactive.

`NC(=NCCC[C@H](N)C(=O)O)NO`: the activity change, negative = inhibition in experiment [12] (setting [21]) was -0.154% [at 38 µM]. Besides, the activity, negative = inhibition in experiment [13] (setting [21]) was -18.2% [at 38 µM]. The call in experiment [14], in [16], in experiment [17], in [18], in experiment [10] and in experiment [11] was inactive. For the same molecule, the Potency result in experiment [15], in experiment [3], in experiment [4], in experiment [5], in [6] and in experiment [7] was “inactive” throughout. Besides, the Potency entry in experiment [8] and in [9] was “inactive” throughout.

Regarding `CN1C2CC(OC(=O)C(CO)c3ccccc3)CC1C1OC12` (configuration not stated), the Potency entry in experiment [3], in experiment [5], in [6], in [7] and in [9] was “inactive” throughout. Further, the call in experiment [10] was inactive.

As to `Nc1nc(Nc2ccccc2)nc2c1ncn2[C@@H]1O[C@H](CO)[C@H](O)[C@H]1O`, the result in experiment [10], in experiment [11] and in [20] was inactive.
